The record followed here is PubChem BioAssay AID1347081 (National Center for Advancing Translational Sciences (NCATS), 2019).

Structures are written as SMILES. Results filed as inconclusive are left out. Activity calls are given as the source filed them. The call rests on the fitted dose curve.

This test in a line: qHTS for Inhibitors of the Functional Ribonucleoprotein Complex (vRNP) of Lassa (LASV) Arenavirus: Viability assay - alamar blue signal for LASV Confirmatory Screen. Particulars: LASV vRNP counter-screen cells; series mostly up to 53.9 µM.

With `CC[C@@H](C(=O)O)[C@@H]1O[C@@H]([C@@H](C)[C@H](O)[C@H](C)C(=O)[C@H](CC)[C@H]2O[C@]3(C=C[C@@H](O)[C@]4(CC[C@@](C)([C@H]5CC[C@](O)(CC)[C@H](C)O5)O4)O3)[C@H](C)C[C@@H]2C)[C@@H](C)C[C@@H]1C`, the Potency is 1.57 µM (active).
As for `CCc1cncnc1N1CCN(Cc2nc3ccc(C(F)(F)F)cc3[nH]2)CC1`, the figure is 12.5 µM (active); as for `Oc1cc(Cl)ccc1Oc1ccc(Cl)cc1Cl`, 39.5 µM (active).
With `CC12C(=O)OC(=O)C1(C)C1CCC2O1` (stereo not drawn), the Potency is 3.85 µM (active).
The result for `CC(O)(P(=O)(O)O)P(=O)(O)O` reads “inactive”; that for `CCCCCN=C(N)N/N=C/c1c[nH]c2ccc(OC)cc12`, 8.63 µM (active).
The result for `Cc1cccc(-c2[nH]c(C(C)(C)C)nc2-c2ccc3c(c2)OCO3)n1` reads 4.85 µM (active); that for `COc1ccc(Cc2nccc3cc(OC)c(OC)cc23)cc1OC`, 13.7 µM (active).
As for `CO/C=C(/C(=O)OC)c1ccccc1Oc1cc(Oc2ccccc2C#N)ncn1`, the figure is 31.4 µM (active); as for `S=C(NCc1ccc2c(c1)OCO2)N1CCN(c2ncnc3c2oc2ccccc23)CC1`, 8.85 µM (active); as for `O=C(Nc1ccc([N+](=O)[O-])cc1Cl)c1cc(Cl)ccc1O`, 2.17 µM (active).
With `CCn1c(-c2nonc2N)nc2cnc(Oc3cccc(NC(=O)c4ccc(OCCN5CCOCC5)cc4)c3)cc21`, the Potency was 8.63 µM (active).
On to `CCOC(=O)OCC/C(SC(=O)OCC)=C(\C)N(C=O)Cc1cnc(C)nc1N`, for which the Potency result is “inactive”.
The result for `CCCCC/C(C=O)=C\c1ccccc1` reads “inactive”; that for `CC1=C(C)C(=O)C(CCCCC#CCCCC#CCO)=C(C)C1=O`, 24.3 µM (active); that for `CCN(CC)C(=O)N[C@@H]1C=C2c3cccc4[nH]cc(c34)C[C@@H]2N(C)C1`, “inactive”.
The result for `CC1OC(=O)[C@@H](C(C)C)NC(=O)C(C(C)C)OC(=O)[C@H](C(C)C)NC(=O)C(C)OC(=O)[C@@H](C(C)C)NC(=O)C(C(C)C)OC(=O)[C@H](C(C)C)NC(=O)C(C)OC(=O)[C@@H](C(C)C)NC(=O)C(C(C)C)OC(=O)[C@H](C(C)C)NC1=O` (stereo partly drawn) reads 1.22 µM (active).
As for `Cc1ccc2c(c1)C1CN(C)CCC1N2` (stereo not drawn), the Potency entry was “inactive”.
The result for `O=c1[nH]c2ccccc2n1C1CCN(CCCC(c2ccc(F)cc2)c2ccc(F)cc2)CC1` reads “inactive”; that for `O=C1Cc2cc(CCN3CCN(c4nsc5ccccc45)CC3)c(Cl)cc2N1`, “inactive”; that for `Cn1cc(-c2ccncc2)c(-c2ccc(OCc3ccc4ccccc4n3)cc2)n1`, 21.7 µM (active).
On to `O=c1ccc2ccc(O)c(O)c2o1`, for which the Potency result was “inactive”.
The result for `Clc1nccc2c1ccc1ccccc12` reads “inactive”.
